Source: PubChem
This is a sample that favours compounds with a hit; in the whole collection about 12% have one here.
AMA1-RON2 inh = disrupts binding of P. falciparum AMA1 to RON2. AlphaScreen AMA1-biotinylated RON2 peptide binding. Potency, µM (doses to about 58.2 µM), for inactives: at the top dose activity change, negative = inhibition, usual class: inhibitors. 360,000 compounds, 0.2% hits. AID 720542;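 also: 0% = vehicle wells and -100% = peptide control; nearly all actives have a fitted effect of over 45% in size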
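AMA1 (3D7) with his tag at 25 nM final met compounds first, then biotinylated RON2 peptide at 25 nM; detection used donor plus acceptor beads, 10 µg/mL apiece, read by AlphaScreen after 30 min at room temperature.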
Pf growth 48h = inhibits P. falciparum growth in the first generation, 48 h; 310,000 compounds, 5.9% hits; Potency, µM (doses to about 28.7 µM), without a hit: top-dose activity change, negative = inhibition, hits mostly inhibitors; AID 504832; P. falciparum luciferase growth in erythrocytes, 48 h; also: % is scaled to controls: 0 for no effect and ±100 for the full control effect
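In quantitative HTS format, infected erythrocytes bearing luciferase-reporter parasites were treated for a single generation at 37 C. Luminescence after adding detection reagent served as the growth measure.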
NS1 function inh = influenza NS1 inhibition | Potency, µM (series often up to 46.1 µM), for inactives: at the highest dose activity, positive = more growth | 270,000 compounds, 0.4% hits | AID 2326; calls by dose curve; also: actives are rising curves; nearly all actives have a fitted effect of over 50% in size
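OD600 was taken as the measure of yeast growth restored by compound in an NS1-expressing S. cerevisiae strain. Cells had been washed out of glucose medium and diluted 1:100 into galactose -URA medium, pH 6.0.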
HCV inh = inhibitors of hepatitis C virus infection; Huh7.5.1 HCVcc-Cre infection, luciferase reporter, 44 h; Potency, µM (top dose mostly 41.8 µM), without a hit: top-dose activity change, negative = inhibition, usual class: inhibitors; 340,000 compounds, 3.4% hits; also: % is scaled to controls: 0 for no effect and ±100 for the full control effect
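After 44 h co-culture of compound, cells and HCVcc-Cre (~0.5 moi), substrate is added for 15 min at room temperature and luciferase measured over 15 sec. Cells were seeded at 1,000/well and pre-cultured 4 h.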
SARS PLpro yeast = SARS-CoV PLP inhibition in yeast. S. cerevisiae expressing SARS-CoV PLpro, growth rescue. Potency, µM (doses to about 32.9 µM), for inactives: top-dose activity, positive = growth rescue, usual class: activators. 330,000 compounds, 0.19% hits. AID 485353; calls by dose curve; also: 0% is about no effect; nearly all actives have a fitted effect of over 55% in size
Pf growth 96h = P. falciparum growth inhibition at 96 hours. P. falciparum luciferase reporter growth, 96 h. Potency, µM (series often up to 28.7 µM), for the others: at the highest dose activity change, negative = inhibition, most hits filed as inhibitors. 320,000 compounds, 6.9% hits; also: % is scaled to controls: 0 for no effect and ±100 for the full control effect
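Readout is luminescence from an integrated firefly luciferase in P. falciparum. Red cells, 2% hematocrit and 0.05% parasitemia final, were cultured with compound through two parasite generations (96 hours) at 37 C, 5% CO2.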
Numbers without * were called inactive; ? = inconclusive; · = no result shown; ! = not active in a repeat; [ ] = remark or other dose. Unless noted, calls follow the shape of the dose curve; as a rule, active = well fitted curve in the direction sought with a large enough effect; inconclusive = small, poorly fitted or top-dose-only effect, or another doubt; inactive = no such curve, though single readings can be large; an effect the other way counts as inactive or inconclusive. Potency is read from the fitted curve at half-maximal effect.

SMILES	AMA1-RON2 inh	Pf growth 48h	NS1 function inh	HCV inh	SARS PLpro yeast	Pf growth 96h
COc1ccccc1OCC(=O)Nc1cc(S(=O)(=O)N2CCOCC2)ccc1N1CCCCC1	-8.5%	·	·	12.6µM*	-10.0%	·
COc1ccc2c(CC(=O)OCC(=O)Nc3sc4c(c3C#N)CCC(C)C4)coc2c1 (configuration not stated)	-1.0%	-7.5%	13.8%	4.3%	5.8%	61.1%
COc1ccccc1CNC(=O)COC(=O)c1ccc(C)c(S(=O)(=O)N2CCOCC2)c1	8.8%	22.9%	·	-9.4%	0.5%	14.0%
CCN1C(=O)c2ccccc2Sc2ccc(C(=O)NCCCN3CCCCC3)cc21	1.0%	-17.0%	-2.0%	?	0.0%	10.4µM*
O=C(NC(c1ccccc1)c1ccccc1)c1ccc(=O)[nH]n1	14.0%	-11.8%	4.4%	4.8%	-1.0%	32.0%
CCN(CC)S(=O)(=O)c1cccc(NC(=O)COc2ccc(C#N)cc2OC)c1	-8.6%	5.1%	-17.3%	?	12.3%	-2.5%
COc1ccc(CC(=O)Nc2nc3ccccc3s2)cc1S(=O)(=O)N1CCOCC1	-24.3%	?	-0.8%	11.2µM*	?	?
Cc1csc(NC(=O)CCc2c(C)nc3cc(-c4ccc(Cl)cc4)nn3c2C)n1	-1.5%	?	6.8%	-8.1%[8.37 µM]	-7.5%	14.7µM*
CCC(=O)[C@@]1(C)[C@H](C)C[C@@H]2[C@@H]3CCC4=CC(=O)C=C[C@@]4(C)[C@H]3[C@H](O)C[C@]21C	·	2.56µM*	·	·	·	2.56µM*
COc1ccc(C(=O)Cn2c(C(C)=O)nc3ccccc32)cc1	45.3%	·	·	?	·	·
O=C(NCCc1ccccn1)c1cncc(Br)c1	-2.7%	62.4%	5.0%	8.4%	1.0%	70.3%
Cc1ccc(S(=O)(=O)N/N=C/c2ccc(C(=O)O)cc2)cc1	-3.4%	30.5%	3.1%	19.3%	-0.5%	11.7µM*
O=c1c2c(-c3ccco3)csc2nc(SCc2cn3cccnc3n2)n1-c1ccccc1	15.8µM*	7.38µM*	-0.8%	-26.5%	-2.1%	9.28µM*
CC1Cc2ccccc2N1C(=O)CSc1nc2cc3c(cc2cc1C#N)OCO3 (configuration not stated)	6.4%	?	-19.8%	?	5.5%	?
O=C1CCCC/C1=C\Nc1ccc(C(=O)O)c(O)c1	4.5%	57.7%	8.2%	9.0%	0.2%	30.9%
COc1ccc(C)cc1NC(=O)CN(C)S(=O)(=O)c1ccc2c(c1)CC(C)N2C(C)=O (configuration not stated)	-10.4%	-21.8%	3.8%	?	-5.9%	7.38µM*
O=S(=O)(c1ccc(Cl)cc1)c1cnc2ccccc2n1	-13.8%	?	·	?	0.2%	10.4µM*
CCCN(CCC)C(=O)Cn1c(=O)n(CCC(=O)NCCc2ccccc2)c(=O)c2ccccc21	15.0%	·	6.7%	1.4%	0.7%	9.28µM*
Cc1ccc(C)c(OCCCC(=O)Nc2nccs2)c1	-7.6%	?	3.7%	12.6µM*	·	?
Cc1ccc(C)c(NC(=O)CCC(=O)N2CCOc3ccccc32)c1	-15.0%	-0.3%	3.6%	-7.7%	-2.3%	2.3%
COc1ccc(/C=C2\SC(=O)N(CCNC(=O)CN3C(=O)NC4(CCCC4)C3=O)C2=O)cc1	-0.8%	30.2%	·	?	2.4%	3.3%
CN(CC(=O)Nc1ccccc1Br)C(=O)Cn1[nH]c(=O)c2ccccc2c1=O	0.0%	14.3%	·	14.0%	3.0%	-20.9%
O=C(O)CNC(=O)CC1S/C(=N/N=C/c2ccccc2O)NC1=O (configuration not stated)	85.7%	?	1.9%	0.6%	25.4%	-15.5%
Nc1ncnc2c1ncn2[C@@H]1O[C@H](COP(=O)(O)OP(=O)(O)OP(=O)(O)OP(=O)(O)OC[C@@H]2O[C@H](n3cnc4c(N)ncnc43)[C@@H](O)[C@@H]2O)[C@H](O)[C@H]1O	·	·	1.4%	·	·	·
O=C(NCC(=O)N1CCN(c2ccccc2O)CC1)C1CCCCC1	2.6%	?	·	7.3%	-6.4%	?
SMILES	AMA1-RON2 inh	Pf growth 48h	NS1 function inh	HCV inh	SARS PLpro yeast	Pf growth 96h
Nc1nc(-c2ccccn2)nc(N)c1Cc1ccccc1F	-65.4%	?	·	?	26.2%	5.22µM*
O=C(CNC(=O)c1ccco1)NNC(=O)c1cccc(Cl)c1	37.1%	·	·	3.7%	0.8%	·
COc1ccc(CCNc2nc(-c3sc(C)nc3C)cs2)cc1OC	?	·	-5.1%	12.6µM*	-19.6%	?
CCOc1ncccc1C(=O)NCC(c1ccccc1)N(C)C (configuration not stated)	-4.4%	21.0%	-4.6%	2.1%	1.0%	-13.8%
OCCC1CN(Cc2ccccc2O)CCN1CCc1ccccc1 (configuration not stated)	-9.6%	9.28µM*	-3.7%	-0.7%	-1.3%	32.0%
COc1ccc(NS(=O)(=O)c2ccc(NC(=O)c3cnn4c(C(F)F)cc(-c5ccc(C)cc5)nc34)cc2)cc1	·	?	9.0%	·	-1.8%	0.828µM*
CN(C)Cc1c(O)ccc2c3c(c(=O)oc12)CCCCC3	10.0%	?	-5.6%	3.6%	-7.1%	·
COc1ccc(N2CCN(C(=O)c3cccc(N4C(=O)C5C6C=CC(C6)C5C4=O)c3)CC2)cc1 (configuration not stated)	2.0%	10.4µM*	12.3%	4.4%	11.3%	60.6%
CCn1nc(C)c(NC(=O)c2cnn3c(C(F)F)cc(-c4ccccc4)nc23)c1C	-18.4%	?	-6.7%	14.1µM*	-1.1%	?
O=C1/C(=C/c2ccccc2)SC(=S)N1CCCC(=O)N1CCCCC1CCO (configuration not stated)	-1.3%	?	-16.9%	?	-0.3%	7.38µM*
O=C(Nc1ccc(C(=O)N2CCOCC2)cc1)c1cnn2c(C(F)F)cc(-c3ccccc3)nc12	-0.3%	?	-2.8%	?	-0.2%	145.2%
COc1cccc(CN(CCC(C)C)S(=O)(=O)c2cc(Br)ccc2Br)c1	13.5%	·	·	-15.5%	·	·
Cc1cccc(NC(=O)C(Cc2ccccc2)c2nn[nH]n2)c1C (configuration not stated)	-5.9%	?	18.9%	17.9%	-4.5%	8.28µM*
O=C(/C=C/[C@H]1O[C@@H](n2ccc(=O)[nH]c2=O)[C@H](O)[C@@H]1O)NCCCc1ccccc1	9.7%	·	·	·	·	·
O=C(NCC(=O)N(c1cccnc1)C(C(=O)NC1CCCC1)c1ccc(F)cc1)c1ccco1 (configuration not stated)	·	28.7%	?	·	0.6%	-31.1%[5.75 µM]
CC(=O)N1N=C(c2c(-c3ccccc3)c3cc(Br)ccc3[nH]c2=O)CC1c1ccco1 (configuration not stated)	0.0%	?	13.4%	?	0.7%	5.22µM*
CCCOCC(O)CC(Cc1ccccc1)C(=O)NN (configuration not stated)	76.1%	1.3%	4.6%	17.4%	1.2%	26.7%
COc1ccc(C(=O)Nc2ccc3c(c2)OCCO3)cc1S(=O)(=O)N1CCOCC1	-17.4%	?	·	?	-17.1%	10.4µM*
